Reference: the supplement of paper PMC10849652
Targets with a hit are over-represented here; the source holds about 7,900 in all. About 0.6% of all pairs of compound and target were hits.

How the values were obtained:
Assay in all cases: log2 fold change, soluble protein after heating vs DMSO (PISA); higher = thermal stabilisation; K562 cells, 10 uM, 30 min; active = over 0.2 and 3.5 SD of the protein, either way, in both replicates (recomputed)
bafetinib = compound: Cc1ccc(NC(=O)c2ccc(CN3CC[C@H](N(C)C)C3)c(C(F)(F)F)c2)cc1Nc1nccc(-c2cncnc2)n1 [bafetinib]
Outline: (§1)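 Soluble protein was defined as the supernatant after 21,000xg for 90 min. It came from K562 cells at 2×10^6 cells/mL given 10 μM compound for 30 min, heated in aliquots for 3 min across 48°C-58°C, pooled, and extracted in PBS with 0.5% NP-40 at 4°C, and was quantified by TMTpro 16plex LC-MS/MS with equalised channel sums. Thermal stability against control samples, from duplicates, is reported as log2 fold change.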

[1] = compound: Cc1cccc(CC(=O)N2CCc3c2ccc(-c2cn(C)c4ncnc(N)c24)c3F)n1
Outline: as §1

nilotinib = compound: Cc1cn(-c2cc(NC(=O)c3ccc(C)c(Nc4nccc(-c5cccnc5)n4)c3)cc(C(F)(F)F)c2)cn1 [nilotinib]
Outline: as §1

[2] = compound: Cc1nc(Nc2n[nH]c3c2CN(C(=O)N[C@H](CN(C)C)c2ccccc2)C3(C)C)c2sccc2n1
Outline: as §1

dasatinib = compound: Cc1nc(Nc2ncc(C(=O)Nc3c(C)cccc3Cl)s2)cc(N2CCN(CCO)CC2)n1 [dasatinib]
Outline: as §1

[3] = compound: Cc1ncc(-c2ccnc(Nc3ccc(S(C)(=O)=O)cc3)n2)n1C(C)C
Outline: as §1

[4] = compound: Cn1cc(-c2ccc3c(c2)CCN3C(=O)Cc2cccc(C(F)(F)F)c2)c2c(N)ncnc21
Outline: as §1

[5] = compound: Cn1cc(-c2ccc3nnc(C(F)(F)c4ccc5ncccc5c4)n3n2)cn1
Outline: as §1

tipifarnib = compound: Cn1cncc1[C@@](N)(c1ccc(Cl)cc1)c1ccc2c(c1)c(-c1cccc(Cl)c1)cc(=O)n2C [tipifarnib]
Outline: as §1

mubritinib = compound: FC(F)(F)c1ccc(/C=C/c2nc(COc3ccc(CCCCn4ccnn4)cc3)co2)cc1 [mubritinib]
Outline: as §1

Measured: log2 fold change

EGLN1 (UniProt Q9GZT9)
Sequence of UniProt Q9GZT9 (Q9GZT9 whole entry, looked up): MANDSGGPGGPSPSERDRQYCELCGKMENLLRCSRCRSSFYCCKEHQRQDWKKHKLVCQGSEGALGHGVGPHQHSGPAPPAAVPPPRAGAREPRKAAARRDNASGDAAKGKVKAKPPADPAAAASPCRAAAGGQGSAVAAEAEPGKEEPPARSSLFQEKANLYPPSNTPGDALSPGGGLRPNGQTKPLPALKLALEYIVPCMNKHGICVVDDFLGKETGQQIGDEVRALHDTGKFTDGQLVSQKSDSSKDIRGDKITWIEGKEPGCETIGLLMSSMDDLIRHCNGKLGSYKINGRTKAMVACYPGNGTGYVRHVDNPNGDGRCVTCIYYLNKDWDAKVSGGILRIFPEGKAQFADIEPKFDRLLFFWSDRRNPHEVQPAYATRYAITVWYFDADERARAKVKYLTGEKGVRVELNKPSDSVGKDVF
inactive: bafetinib -0.031 | [1] -0.018 | nilotinib 0.066 | [2] -0.026 | dasatinib -0.073 | [3] -0.036 | [4] -0.01 | [5] 0.017 | tipifarnib 0.016 | mubritinib -0.116

CTSZ (UniProt Q9UBR2)
inactive: [1] -0.027 | nilotinib 0.028 | [2] -0.146 | dasatinib 0.054 | [3] -0.022 | [4] 0.058 | [5] 0.022 | tipifarnib 0.052 | mubritinib 0.033
active: bafetinib -1.01

DBR1 (UniProt Q9UK59)
inactive: bafetinib -0.001 | [1] 0.02 | nilotinib -0.023 | [2] 0.05 | dasatinib 0.06 | [3] -0.009 | [4] 0.021 | [5] -0.067 | tipifarnib 0.03 | mubritinib -0.002

DPYSL2 (UniProt Q16555)
inactive: bafetinib -0.114 | [1] 0.081 | nilotinib 0.046 | [2] -0.063 | dasatinib 0 | [3] 0.079 | [4] 0.042 | tipifarnib 0.015 | mubritinib -0.048

CYP24A1 (UniProt Q07973)
Sequence of UniProt Q07973 (Q07973 whole entry, looked up): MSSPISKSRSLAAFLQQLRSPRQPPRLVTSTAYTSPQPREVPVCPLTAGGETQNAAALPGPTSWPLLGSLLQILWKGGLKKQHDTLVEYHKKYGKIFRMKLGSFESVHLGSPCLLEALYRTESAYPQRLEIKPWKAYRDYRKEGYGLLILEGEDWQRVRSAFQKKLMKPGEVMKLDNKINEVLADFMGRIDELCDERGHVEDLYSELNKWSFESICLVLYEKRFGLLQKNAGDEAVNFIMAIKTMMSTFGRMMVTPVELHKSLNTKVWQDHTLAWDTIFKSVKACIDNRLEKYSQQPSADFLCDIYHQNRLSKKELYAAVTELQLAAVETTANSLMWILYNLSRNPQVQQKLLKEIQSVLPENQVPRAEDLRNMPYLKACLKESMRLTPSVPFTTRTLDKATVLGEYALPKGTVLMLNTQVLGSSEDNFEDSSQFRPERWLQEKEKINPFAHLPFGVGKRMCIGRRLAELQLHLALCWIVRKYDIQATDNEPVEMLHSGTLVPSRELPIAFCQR
inactive: bafetinib 0.373 | [1] -0.049 | nilotinib 0.01 | [2] 0.167 | dasatinib 0.184 | [3] -0.105 | [5] -0.057 | tipifarnib 0.101 | mubritinib -0.074

EXOC8 (UniProt Q8IYI6)
inactive: bafetinib -0.081 | [1] 0.071 | nilotinib -0.054 | [2] -0.137 | dasatinib -0.1 | [3] -0.012 | [4] -0.015 | [5] 0.028 | tipifarnib -0.038 | mubritinib 0.039

F5 (UniProt P12259)
inactive: bafetinib -0.076 | [1] -0.02 | nilotinib 0.021 | [2] 0.019 | dasatinib 0.05 | [3] 0.023 | [4] 0.072 | [5] 0.111 | tipifarnib 0.153 | mubritinib -0.089

EIF2AK3 (UniProt Q9NZJ5)
Sequence of UniProt Q9NZJ5 (Q9NZJ5 whole entry, looked up): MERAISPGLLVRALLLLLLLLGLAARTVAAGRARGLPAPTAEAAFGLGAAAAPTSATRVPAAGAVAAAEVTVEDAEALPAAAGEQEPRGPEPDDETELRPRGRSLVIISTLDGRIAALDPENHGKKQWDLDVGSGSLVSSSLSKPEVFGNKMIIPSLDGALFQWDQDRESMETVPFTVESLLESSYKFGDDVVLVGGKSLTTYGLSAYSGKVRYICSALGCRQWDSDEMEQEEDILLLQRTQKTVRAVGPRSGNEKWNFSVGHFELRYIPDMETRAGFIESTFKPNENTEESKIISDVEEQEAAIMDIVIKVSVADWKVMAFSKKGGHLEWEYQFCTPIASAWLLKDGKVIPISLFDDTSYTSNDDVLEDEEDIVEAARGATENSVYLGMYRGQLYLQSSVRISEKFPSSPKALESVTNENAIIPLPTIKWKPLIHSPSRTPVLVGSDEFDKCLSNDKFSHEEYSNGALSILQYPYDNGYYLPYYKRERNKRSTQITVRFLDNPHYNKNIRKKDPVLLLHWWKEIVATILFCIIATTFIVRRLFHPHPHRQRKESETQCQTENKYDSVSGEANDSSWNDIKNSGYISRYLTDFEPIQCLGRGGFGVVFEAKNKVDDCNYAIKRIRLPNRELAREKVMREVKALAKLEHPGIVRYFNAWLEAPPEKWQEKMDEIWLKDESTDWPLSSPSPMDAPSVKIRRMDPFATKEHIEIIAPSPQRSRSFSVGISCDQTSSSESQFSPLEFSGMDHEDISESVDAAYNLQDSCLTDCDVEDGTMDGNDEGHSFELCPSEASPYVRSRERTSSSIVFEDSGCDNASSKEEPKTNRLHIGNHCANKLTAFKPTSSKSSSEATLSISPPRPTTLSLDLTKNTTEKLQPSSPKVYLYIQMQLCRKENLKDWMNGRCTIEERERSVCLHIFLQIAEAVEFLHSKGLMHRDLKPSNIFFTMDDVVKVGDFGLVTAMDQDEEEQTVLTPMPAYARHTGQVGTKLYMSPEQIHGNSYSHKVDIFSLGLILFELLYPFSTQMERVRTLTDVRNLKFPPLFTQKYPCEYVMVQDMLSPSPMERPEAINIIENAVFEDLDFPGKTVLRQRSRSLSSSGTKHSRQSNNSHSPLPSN
inactive: bafetinib 0.082 | [1] 0.535 | nilotinib -0.201 | [2] -0.072 | dasatinib -0.017 | [3] -0.067 | tipifarnib -0.057 | mubritinib 0.019
active: [4] 0.845

EIF2AK1 (UniProt Q9BQI3)
inactive: bafetinib -0.162 | [1] 0.171 | dasatinib -0.068 | [4] 0.19 | [5] 0 | tipifarnib -0.035 | mubritinib -0.025

ELOVL7 (UniProt A1L3X0)
inactive: dasatinib -0.088 | [4] -0.057

ELMO1 (UniProt Q92556)
inactive: bafetinib 0.033 | nilotinib -0.038 | [2] 0.026 | dasatinib 0.03 | [3] -0.001 | [5] 0.06 | mubritinib -0.087

CWF19L2 (UniProt Q2TBE0)
inactive: [1] -0.285 | dasatinib 0.118 | [4] -0.102 | [5] 0.001 | tipifarnib 0.083

DNAJB1 (UniProt M0R128)
inactive: bafetinib -0.252 | [4] -0.022

EEF2K (UniProt O00418)
Sequence of UniProt O00418 (O00418 whole entry, looked up): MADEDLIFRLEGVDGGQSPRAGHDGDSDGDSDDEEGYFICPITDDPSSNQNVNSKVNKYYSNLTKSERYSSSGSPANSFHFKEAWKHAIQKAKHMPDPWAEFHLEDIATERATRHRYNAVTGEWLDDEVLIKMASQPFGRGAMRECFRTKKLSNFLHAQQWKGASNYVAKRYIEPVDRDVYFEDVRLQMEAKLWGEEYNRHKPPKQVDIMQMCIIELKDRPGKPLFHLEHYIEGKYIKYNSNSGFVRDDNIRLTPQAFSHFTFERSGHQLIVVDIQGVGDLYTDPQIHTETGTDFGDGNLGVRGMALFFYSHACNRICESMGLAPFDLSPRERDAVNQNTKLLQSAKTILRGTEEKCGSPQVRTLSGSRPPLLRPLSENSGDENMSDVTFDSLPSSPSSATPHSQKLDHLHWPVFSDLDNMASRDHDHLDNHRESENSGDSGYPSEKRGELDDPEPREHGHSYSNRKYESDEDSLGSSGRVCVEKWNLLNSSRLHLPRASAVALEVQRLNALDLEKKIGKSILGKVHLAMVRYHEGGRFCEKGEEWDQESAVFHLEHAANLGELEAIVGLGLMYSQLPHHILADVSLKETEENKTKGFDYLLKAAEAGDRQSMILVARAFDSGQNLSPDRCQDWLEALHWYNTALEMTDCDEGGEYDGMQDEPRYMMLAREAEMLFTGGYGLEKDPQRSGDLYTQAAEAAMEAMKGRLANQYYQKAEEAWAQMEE
inactive: [1] 0.007 | [4] -0.108 | [5] 0 | tipifarnib -0.092 | mubritinib -0.371

F2RL3 (UniProt Q96RI0)
Sequence of UniProt Q96RI0 (Q96RI0 whole entry, looked up): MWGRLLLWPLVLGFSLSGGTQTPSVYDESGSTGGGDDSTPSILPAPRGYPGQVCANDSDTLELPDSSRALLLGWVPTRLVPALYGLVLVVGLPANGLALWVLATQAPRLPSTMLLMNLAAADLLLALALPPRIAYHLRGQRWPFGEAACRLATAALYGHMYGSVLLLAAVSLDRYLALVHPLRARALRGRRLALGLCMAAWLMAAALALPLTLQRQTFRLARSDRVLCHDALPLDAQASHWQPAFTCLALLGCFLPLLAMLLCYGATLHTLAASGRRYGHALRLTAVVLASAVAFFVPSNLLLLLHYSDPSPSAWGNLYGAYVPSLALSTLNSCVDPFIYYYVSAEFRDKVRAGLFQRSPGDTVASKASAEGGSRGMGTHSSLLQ
inactive: dasatinib -0.03 | [4] -0.051 | [5] 0.043 | tipifarnib -0.016

FAM117B (UniProt Q6P1L5)
Sequence of UniProt Q6P1L5 (Q6P1L5 whole entry, looked up): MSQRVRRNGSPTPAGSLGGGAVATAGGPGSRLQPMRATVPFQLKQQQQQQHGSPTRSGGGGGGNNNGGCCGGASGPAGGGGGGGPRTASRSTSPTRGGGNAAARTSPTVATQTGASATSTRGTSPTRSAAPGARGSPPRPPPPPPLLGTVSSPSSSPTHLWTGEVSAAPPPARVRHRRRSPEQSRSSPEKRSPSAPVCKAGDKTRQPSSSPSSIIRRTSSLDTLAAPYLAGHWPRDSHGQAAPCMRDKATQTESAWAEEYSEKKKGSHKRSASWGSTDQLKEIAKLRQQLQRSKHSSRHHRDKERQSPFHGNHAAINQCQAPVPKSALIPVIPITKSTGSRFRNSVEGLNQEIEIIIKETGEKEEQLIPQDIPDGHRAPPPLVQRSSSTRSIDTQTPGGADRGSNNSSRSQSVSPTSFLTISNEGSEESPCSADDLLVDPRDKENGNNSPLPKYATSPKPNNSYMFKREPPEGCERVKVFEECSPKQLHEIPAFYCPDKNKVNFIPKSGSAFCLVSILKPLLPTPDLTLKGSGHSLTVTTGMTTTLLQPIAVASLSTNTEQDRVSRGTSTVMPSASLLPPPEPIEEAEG
inactive: [1] 0.01 | dasatinib 0.207 | [4] -0.029 | [5] 0.072

DLK1 (UniProt P80370)
inactive: dasatinib -0.012 | [4] -0.279

DDX27 (UniProt Q96GQ7)
inactive: [1] -0.093 | nilotinib -0.193 | [2] -0.051 | dasatinib 0.21 | [3] 0.3 | [4] -0.313 | [5] -0.151 | mubritinib -0.146

EHBP1 (UniProt Q8NDI1)
Sequence of UniProt Q8NDI1 (Q8NDI1 whole entry, looked up): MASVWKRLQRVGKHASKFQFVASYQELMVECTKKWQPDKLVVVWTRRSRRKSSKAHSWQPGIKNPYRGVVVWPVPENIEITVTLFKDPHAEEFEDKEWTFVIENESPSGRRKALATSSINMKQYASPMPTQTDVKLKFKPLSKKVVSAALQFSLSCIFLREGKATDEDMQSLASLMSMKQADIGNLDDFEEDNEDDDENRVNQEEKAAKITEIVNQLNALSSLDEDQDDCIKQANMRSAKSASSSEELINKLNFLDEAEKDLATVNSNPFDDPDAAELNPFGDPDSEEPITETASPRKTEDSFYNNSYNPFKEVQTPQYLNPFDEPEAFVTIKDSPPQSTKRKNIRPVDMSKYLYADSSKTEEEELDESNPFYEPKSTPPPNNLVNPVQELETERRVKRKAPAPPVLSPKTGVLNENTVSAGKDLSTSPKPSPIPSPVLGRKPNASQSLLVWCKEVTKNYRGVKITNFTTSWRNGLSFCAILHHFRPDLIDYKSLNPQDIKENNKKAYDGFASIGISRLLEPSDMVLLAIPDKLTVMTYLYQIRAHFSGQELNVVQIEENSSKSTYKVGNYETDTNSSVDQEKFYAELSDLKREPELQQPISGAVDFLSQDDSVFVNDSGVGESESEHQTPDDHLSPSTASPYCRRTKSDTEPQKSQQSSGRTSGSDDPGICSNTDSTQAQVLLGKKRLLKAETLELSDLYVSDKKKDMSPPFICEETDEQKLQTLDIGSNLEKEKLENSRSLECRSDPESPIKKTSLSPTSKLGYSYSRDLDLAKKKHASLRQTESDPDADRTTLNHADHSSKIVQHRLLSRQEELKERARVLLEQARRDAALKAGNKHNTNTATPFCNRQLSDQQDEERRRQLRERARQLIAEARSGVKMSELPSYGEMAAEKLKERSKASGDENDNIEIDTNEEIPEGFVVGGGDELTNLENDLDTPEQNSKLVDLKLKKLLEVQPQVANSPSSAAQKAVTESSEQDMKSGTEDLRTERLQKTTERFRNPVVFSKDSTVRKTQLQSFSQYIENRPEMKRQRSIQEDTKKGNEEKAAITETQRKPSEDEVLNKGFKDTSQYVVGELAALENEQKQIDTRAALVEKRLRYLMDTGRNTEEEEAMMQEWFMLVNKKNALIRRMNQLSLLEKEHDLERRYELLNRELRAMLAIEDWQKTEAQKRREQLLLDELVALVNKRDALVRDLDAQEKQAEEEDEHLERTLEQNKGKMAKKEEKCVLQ
active: mubritinib -0.586
inactive: [1] -0.154 | [4] -0.076

CTNNBL1 (UniProt Q8WYA6)
inactive: bafetinib -0.12 | tipifarnib 0.022

ENTR1 (UniProt Q96C92)
inactive: dasatinib 0.003 | tipifarnib 0.259

ENTPD7 (UniProt Q9NQZ7)
inactive: bafetinib -0.165 | nilotinib -0.104 | [2] -0.17 | dasatinib -0.235 | [3] 0.056 | tipifarnib 0.163 | mubritinib 0.097
